Laboratory results reported in ChEMBL document CHEMBL1961873, “Compounds: GSK PKIS; Assays: Nanosyn kinase panel” (2012).
Values joined by “and” are separate entries in the source; they are usually repeats but may differ in a detail not shown here. Equal entries are not always repeated.

Columns and labels:
[1] = target: Mitogen-activated protein kinase 3 (Homo sapiens) (UniProt P27361); conditions: at 1 µM;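 also: values are mean percent inhibition of MAPK3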
[2] = target: SRSF protein kinase 3 (Homo sapiens) (UniProt Q9UPE1); conditions: at 0.1 µM
[3] = target: SRSF protein kinase 3 (Homo sapiens) (UniProt Q9UPE1); conditions: at 1 µM
[4] = target: Mitogen-activated protein kinase 14 (Homo sapiens) (UniProt Q16539); conditions: at 0.1 µM
[5] = target: Mitogen-activated protein kinase 14 (Homo sapiens) (UniProt Q16539); conditions: at 1 µM
[6] = target: Mitogen-activated protein kinase 11 (Homo sapiens) (UniProt Q15759); conditions: at 0.1 µM
[7] = target: Mitogen-activated protein kinase 11 (Homo sapiens) (UniProt Q15759); conditions: at 1 µM
[8] = target: T1, Mitogen-activated protein kinase 13 (Homo sapiens) (UniProt O15264); conditions: at 0.1 µM
T1 sequence (whole entry): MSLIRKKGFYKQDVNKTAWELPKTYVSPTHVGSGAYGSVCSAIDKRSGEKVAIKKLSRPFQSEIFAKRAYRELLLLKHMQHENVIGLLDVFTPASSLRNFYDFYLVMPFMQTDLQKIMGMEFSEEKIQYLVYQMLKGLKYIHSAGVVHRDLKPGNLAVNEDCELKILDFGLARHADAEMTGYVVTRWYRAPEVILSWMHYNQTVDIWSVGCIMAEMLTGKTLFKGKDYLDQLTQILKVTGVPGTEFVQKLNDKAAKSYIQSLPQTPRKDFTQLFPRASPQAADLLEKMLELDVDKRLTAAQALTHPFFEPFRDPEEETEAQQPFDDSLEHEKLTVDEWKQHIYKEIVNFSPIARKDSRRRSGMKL

[9] = target: T1, Mitogen-activated protein kinase 13 (Homo sapiens); conditions: at 1 µM
[10] = target: T2, Mitogen-activated protein kinase 12 (Homo sapiens) (UniProt P53778); conditions: at 0.1 µM
T2 sequence (whole entry): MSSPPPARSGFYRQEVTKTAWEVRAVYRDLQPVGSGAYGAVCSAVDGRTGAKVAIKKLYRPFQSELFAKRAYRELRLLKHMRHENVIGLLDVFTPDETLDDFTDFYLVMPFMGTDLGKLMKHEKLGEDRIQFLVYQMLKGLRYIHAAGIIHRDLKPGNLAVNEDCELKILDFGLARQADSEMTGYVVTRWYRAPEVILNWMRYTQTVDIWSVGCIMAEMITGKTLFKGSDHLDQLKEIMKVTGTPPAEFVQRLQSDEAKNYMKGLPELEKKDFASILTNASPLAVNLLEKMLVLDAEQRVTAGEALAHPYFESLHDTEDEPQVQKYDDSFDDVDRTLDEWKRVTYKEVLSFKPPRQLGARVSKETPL

Mitogen-activated protein kinase 14 (Homo sapiens), sequence (Q16539 whole entry): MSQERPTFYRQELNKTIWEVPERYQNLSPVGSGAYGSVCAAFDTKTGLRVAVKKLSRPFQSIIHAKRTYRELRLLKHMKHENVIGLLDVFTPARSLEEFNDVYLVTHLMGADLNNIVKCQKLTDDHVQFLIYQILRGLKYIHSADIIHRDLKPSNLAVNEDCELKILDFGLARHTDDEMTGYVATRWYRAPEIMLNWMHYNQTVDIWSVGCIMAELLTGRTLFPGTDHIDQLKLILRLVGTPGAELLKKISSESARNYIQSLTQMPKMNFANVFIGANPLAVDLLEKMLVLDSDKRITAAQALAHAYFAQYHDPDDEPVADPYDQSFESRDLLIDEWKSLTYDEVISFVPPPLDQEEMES
SRSF protein kinase 3 (Homo sapiens), sequence (Q9UPE1 whole entry): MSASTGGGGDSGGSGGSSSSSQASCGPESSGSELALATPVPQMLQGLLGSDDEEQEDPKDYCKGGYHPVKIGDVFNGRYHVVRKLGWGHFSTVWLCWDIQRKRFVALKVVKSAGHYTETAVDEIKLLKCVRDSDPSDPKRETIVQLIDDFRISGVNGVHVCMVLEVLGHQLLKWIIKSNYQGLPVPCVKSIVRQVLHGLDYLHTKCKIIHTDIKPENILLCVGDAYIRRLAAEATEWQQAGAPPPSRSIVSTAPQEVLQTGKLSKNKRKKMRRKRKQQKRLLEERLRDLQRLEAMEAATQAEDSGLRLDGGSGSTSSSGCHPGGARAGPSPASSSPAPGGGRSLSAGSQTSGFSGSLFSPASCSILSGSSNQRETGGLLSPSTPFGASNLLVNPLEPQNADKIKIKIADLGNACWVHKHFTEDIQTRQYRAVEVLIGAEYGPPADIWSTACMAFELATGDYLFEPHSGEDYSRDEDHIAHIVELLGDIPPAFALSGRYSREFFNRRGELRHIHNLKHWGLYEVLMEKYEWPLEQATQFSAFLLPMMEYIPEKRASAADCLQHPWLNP
Mitogen-activated protein kinase 3 (Homo sapiens), sequence (P27361 whole entry): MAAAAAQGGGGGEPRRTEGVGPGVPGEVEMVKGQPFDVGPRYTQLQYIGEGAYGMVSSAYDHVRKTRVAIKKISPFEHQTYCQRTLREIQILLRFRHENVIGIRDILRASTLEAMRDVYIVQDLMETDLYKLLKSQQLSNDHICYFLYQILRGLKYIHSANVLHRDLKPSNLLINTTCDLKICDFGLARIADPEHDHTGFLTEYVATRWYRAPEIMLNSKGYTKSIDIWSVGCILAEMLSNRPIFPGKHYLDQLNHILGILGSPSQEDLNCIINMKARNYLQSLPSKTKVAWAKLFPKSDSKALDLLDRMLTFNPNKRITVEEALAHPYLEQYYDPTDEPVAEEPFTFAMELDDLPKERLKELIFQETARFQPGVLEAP
Mitogen-activated protein kinase 11 (Homo sapiens), sequence (Q15759 whole entry): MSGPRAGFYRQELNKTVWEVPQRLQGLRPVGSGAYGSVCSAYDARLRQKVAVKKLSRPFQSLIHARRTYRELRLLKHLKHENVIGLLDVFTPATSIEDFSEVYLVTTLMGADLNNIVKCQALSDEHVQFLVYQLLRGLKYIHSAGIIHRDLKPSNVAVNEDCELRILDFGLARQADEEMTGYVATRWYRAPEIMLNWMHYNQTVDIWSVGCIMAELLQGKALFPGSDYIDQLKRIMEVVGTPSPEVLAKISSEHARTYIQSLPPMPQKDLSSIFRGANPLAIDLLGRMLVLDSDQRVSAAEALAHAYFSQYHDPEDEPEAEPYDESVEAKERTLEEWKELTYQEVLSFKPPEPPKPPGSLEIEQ

| SMILES | inhibition [1] | inhibition [2] | inhibition [3] | inhibition [4] | inhibition [5] | inhibition [6] | inhibition [7] | inhibition [8] | inhibition [9] | inhibition [10] |
| --- | --- | --- | --- | --- | --- | --- | --- | --- | --- | --- |
| Nc1ncnc2occ(-c3ccc(NC(=O)Nc4cc(C(F)(F)F)ccc4F)cc3)c12 | 2.88% and -1.29% | 9.33% and 10.1% | 49.1% and 43.5% | 8.71% and -2.42% | 36.6% and 20.3% | 6.21% and 3.71% | 39% and 32.9% | 5.66% and 0.72% | 29.3% and 17.7% | 15% and 4.47% |
| CS(=O)(=O)Nc1ccc(-c2ccc3c(NC(=O)C4CC4)n[nH]c3c2)cc1 | 3.17% | 1.14% | -1.76% | 2.35% | 7.21% | 1.53% | 0.3% | 3.39% | 4.07% | 1.3% |
| CN(c1ccc(NC(=O)NCCN2CCOCC2)cc1)c1ccnc(Nc2ccc(CS(C)(=O)=O)cc2)n1 | 3.72% | 0.77% | 2.7% | 0.79% | 5.83% | 4.13% | 6.58% | 1.11% | 3.21% | 0.47% |
| COc1c(C(N)=O)cc(-c2ccc(Cl)cc2)cc1-c1ccc(S(N)(=O)=O)cc1 | 5.76% | 2.9% | 0.68% | 8.26% | 10.3% | 4.78% | 4.22% | 4.33% | 6.61% | 4.27% |
| COc1ccc2ncn(-c3cc(O[C@H](C)c4ccccc4C(F)(F)F)c(C(N)=O)s3)c2c1 | 0.26% | -1.14% | -0.79% | -5.71% | 0.3% | -0.35% | 0.3% | -0.27% | -1.08% | 0.21% |
| CS(=O)(=O)Nc1ccc(-c2cc(-c3ccccc3)cc(C(N)=O)c2N)cc1 | 2.24% | -1.51% | -0.01% | 1.19% | 0.84% | 1.8% | 0.17% | 1.96% | 0.64% | 0.99% |
| Cc1nnc(-c2cccc(-c3ccc(C(=O)NCC4CC4)cc3)c2)o1 | 6.64% | -1.05% | -0.94% | 4.85% | 12.2% | 3.66% | 7.35% | 3.76% | 3.54% | 4.5% |
| N#Cc1ccc2c(-c3ccnc(NC4CC4)n3)c(-c3ccc(F)cc3)nn2c1 | 1.27% | -2.45% | -1.38% | 75.4% | 84.2% | 44.5% | 74.8% | 1.17% | 0.18% | 1% |
| Cc1ccc(-c2cc3c(NC(=O)C4CC4)ncnc3o2)cc1 | 1.29% | 0.82% | 0.53% | 3.56% | 6.38% | 1.17% | 7.45% | 5.13% | 4.2% | 1.34% |
| COc1cc(N2CCN(C(C)C)CC2)ccc1Nc1nc(Nc2cccc3ncccc23)c2cc[nH]c2n1 | 0.21% | -0.27% | 1.83% | 1.44% | 2.03% | -0.29% | 0.54% | -1.75% | -2.15% | -0.18% |
| CS(=O)(=O)CCNCc1ccoc1-c1ccc2ncnc(Nc3ccc(OCc4ccccc4)cc3)c2c1 | 1.25% | -1.87% | -1.49% | 2.69% | 0.9% | 2.25% | 1.9% | 0.46% | -0.76% | 0.71% |
| CS(=O)(=O)CCNCc1ccc(-c2ccc3ncnc(Nc4ccc(OCc5ccccc5)cc4)c3c2)o1 | 1.62% | -0.49% | 0.73% | 4.73% | 7.34% | 2.9% | 4.87% | 2.17% | 1.45% | 2.39% |
| COc1cc(Nc2ncc(-c3ccccc3)o2)cc(OC)c1 | 5.68% | -1.19% | 1.14% | 6.3% | 5.68% | 2.87% | 5.59% | 5.24% | 4.13% | 3.61% |
| CC1=C(C(=O)Nc2ccc3[nH]nc(C)c3c2)C(c2ccc(C(F)(F)F)cc2)CC(=O)N1 (stereo not drawn) | 19.7% | 1.18% | -0.95% | 1.31% | 5.28% | -0.15% | 0.38% | 1.19% | 6.03% | -4.7% |
| CCS(=O)(=O)c1ccc(OC)c(Nc2ncc(-c3cccc(F)c3)o2)c1 | 5.09% | -2.3% | 0.15% | 13.4% | 14.9% | 4.8% | 7.52% | 5.58% | 5.36% | 3.31% |
| CNC(=O)c1cncc(/C=C/c2ccccc2C)c1 | 4.66% | -0.87% | 3.21% | 3.76% | 6.09% | 4.82% | 7.21% | 4.01% | 3.77% | 1.29% |

| SMILES | inhibition [1] | inhibition [2] | inhibition [3] | inhibition [4] | inhibition [5] | inhibition [6] | inhibition [7] | inhibition [8] | inhibition [9] | inhibition [10] |
| --- | --- | --- | --- | --- | --- | --- | --- | --- | --- | --- |
| O=C(Nc1n[nH]c2nnc(-c3cccnc3)cc12)C1CC1 | 0.8% | -0.02% | -4.68% | -0.2% | -1.37% | 0.57% | 2.39% | -0.07% | 5.16% | 0.25% |
| CCn1c(-c2nonc2N)nc2cncc(C(=O)NCCNC)c21 | 5.7% | -3.21% | -0.69% | 7.83% | 6.55% | 4.08% | 3.55% | 5.75% | 5.07% | 3.86% |
| COC(=O)Nc1nc2ccc(Oc3ccc(NC(=O)Nc4cc(C(F)(F)F)ccc4F)cc3)cc2s1 | -0.75% | 0.81% | 9.68% | 18.9% | 63.7% | 7.18% | 51.5% | 0.05% | 0.18% | 0.98% |
| c1ccc(-c2n[nH]cc2-c2ccnc(-c3ccc(OCCn4ccnc4)cc3)c2)nc1 | 1.75% | -3.24% | -1.72% | 9.4% | 36.8% | 1.39% | 9.38% | 0.51% | 0.99% | 1.96% |
| COc1ccccc1-c1cc(/C=C2\C(=O)Nc3ncc(Br)cc32)cc(Br)c1O | 2.3% | 0.86% | -0.04% | 2.73% | 11.3% | 5.59% | 5.73% | 0.15% | 9.18% | 2.49% |
| COc1cccc(Nc2nccc(-c3cnn4ncccc34)n2)c1 | 13.1% | -0.05% | 0.66% | 5.7% | 9.35% | 4.7% | 7.72% | 5% | 15.2% | 1.36% |
| Nc1nccc(-c2c(-c3ccc(F)cc3)ncn2C2CCNCC2)n1 | 1.29% and 5.05% | -1.41% and 0.32% | -1.34% and 0.18% |  |  |  |  |  |  |  |
| Cn1c(-c2nonc2N)nc2cnccc21 | 3.9% | -1.11% | -2.32% | 3.4% | 6.34% | 3.09% | 0.59% | 2.23% | 2.42% | 2.62% |
| Cc1cc(O)cc(C)c1/C=C/c1cncc(C(=O)OC(C)(C)C)c1 | 5.66% | -1.96% | -3.77% | 5.49% | 6.26% | 1.86% | 5.95% | 2.17% | 1.43% | 2.88% |
| CN(C)CCNC(=O)Nc1ccc(N(C)c2ccnc(Nc3ccc(CS(C)(=O)=O)cc3)n2)cc1 | 1.29% | 1.45% | -2.85% | 2.66% | 7.04% | 2.16% | 2.52% | 1.99% | 3.74% | -0.76% |
| CC1=C(C(=O)Nc2ccc3[nH]ncc3c2)C(c2ccc(F)cc2)N=C(c2ccc(C(F)(F)F)nc2)N1 (stereo not drawn) | -0.07% | 0.36% | 0.93% | 6.91% | 7.75% | 0.24% | 2.12% | 2.38% | 2.31% | 0.91% |
| COc1cc2c(cc1Nc1nc(Nc3cccc(F)c3C(N)=O)c3cc[nH]c3n1)N(C(=O)CN1CCN(C(C)C)CC1)CC2 | 3.92% | 4.88% | 0.53% | 5.02% | 6.81% | 2.96% | 3.23% | 0.14% | 2.89% | 1.49% |
| c1cnn2ncc(-c3ccnc(NCCCN4CCOCC4)n3)c2c1 | 0.61% | -0.52% | -0.57% | 1.91% | 8.35% | 2.39% | 4.06% | -1.15% | 4.03% | -0.08% |
| CN1CCC(C(=O)Nc2n[nH]c3nc(-c4ccc(O)cc4)c(Br)cc23)CC1 | 6.59% and 1.2% | -1.97% and -1.1% | -0.76% and -0.97% | 1.69% and 4.12% | 13% and 10.5% | 4.89% and 2.05% | 17.5% and 8.93% | 2.74% and 2.79% | 13.7% and 11.6% | 4.48% and 2.47% |
| Nc1nonc1-c1nc2cnccc2n1C1CC1 | 4.99% and 3.59% | -0.3% and -0.76% | -1.03% and 0.65% | 9.91% and 3.52% | 9.15% and 7.62% | 3.95% and 1.62% | 6.89% and 0.76% | 3.43% and 4.51% | 6.86% and 5.08% | 3.64% and 2.61% |
